# From PubChem BioAssay
# Sampled rows, rich in hits. Any-hit rate of the full collection: about 27%.
# EphB4 ephrin blk: antagonists of human EphB4-ephrin-B2 interaction. P54760. EphB4 LBD / TNYL-RAW-Alexa532 peptide, fluorescence polarization. inhibition, % at 7 µM. hit rate 0.15% among 97,000. AID 720;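 active means inhibition above the screen-wide mean inhibition plus 3 SD, cut at about 15% in these data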;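 further: 0% = DMSO wells and 100% = excess unlabeled TNYL-RAW peptide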
# CYP2C19 inhib: human CYP2C19 inhibition; inhibition, % at 5 µM; AID 778; CYP2C19 Supersomes, luciferin-H EGE luminescence, 30 min; P33261; hit rate 21% among 96,000;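 active means CYP2C19 inhibition above a set limit at 5 µM in the primary screen, cut at about 50% in these data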;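 further: plate controls were negative control wells for no effect and 2.5 mM tranylcypromine positive control for full effect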
# Target sequence (P33261 whole entry, looked up): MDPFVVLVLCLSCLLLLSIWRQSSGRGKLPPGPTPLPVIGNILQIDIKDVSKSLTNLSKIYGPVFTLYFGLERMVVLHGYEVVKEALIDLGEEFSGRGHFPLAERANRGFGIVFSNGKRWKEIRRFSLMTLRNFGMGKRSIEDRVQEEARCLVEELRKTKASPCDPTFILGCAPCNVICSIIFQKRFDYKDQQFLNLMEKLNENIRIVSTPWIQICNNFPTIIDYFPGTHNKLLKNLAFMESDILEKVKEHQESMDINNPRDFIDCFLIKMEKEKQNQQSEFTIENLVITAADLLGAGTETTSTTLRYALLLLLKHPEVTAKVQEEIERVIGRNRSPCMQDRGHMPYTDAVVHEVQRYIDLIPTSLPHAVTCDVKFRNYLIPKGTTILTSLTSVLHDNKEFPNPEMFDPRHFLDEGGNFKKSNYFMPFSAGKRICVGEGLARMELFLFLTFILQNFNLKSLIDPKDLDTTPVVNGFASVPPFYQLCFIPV
# CYP2C9 inh: human CYP2C9 inhibition; inhibition, % at 5 µM; hit rate 20% among 96,000; P11712; AID 777; CYP2C9 Supersomes, luciferin-H conversion, luminescence;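 active means blocking of liver enzyme CYP2C9 beyond about 50% at 5 µM, limit read from the data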
# CYP2C9 act: increases human cytochrome P450 2C9 activity; P11712; recombinant CYP2C9, luciferin-H conversion, luminescence; stronger effect = higher value; factor 1 = untreated enzyme, 0 = blocked; activation factor at 5 µM; hit rate 1.4% among 96,000;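 active means activation factor of 2 or more for CYP2C9 at a 5 µM dose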;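 further: 0 = sulfaphenazole-blocked wells and 1 = vehicle-only wells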
# CYP2C19 act: cytochrome P450 2C19 (human) activation; activation factor at 5 µM; AID 1025; recombinant CYP2C19, luciferin-H EGE luminescence; stronger effect = higher value; 0 = fully inhibited enzyme, 1 = untreated enzyme; 96,000 tested, under 10 active; P33261;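 active means activation factor of at least 2 at 5 µM in the primary screen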;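 further: 0 = wells with 2.5 mM tranylcypromine and 1 = vehicle-only wells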
# Active calls of the source: *; . = not tested or not shown.
SMILES,EphB4 ephrin blk,CYP2C19 inhib,CYP2C9 inh,CYP2C9 act,CYP2C19 act
Cc1cc(NC(=O)C(C)(C)C)no1,3,-3,-3,1,1
Cc1noc(C)c1COC(=O)c1ccc(S(=O)(=O)NCc2ccco2)cc1,1,72*,100*,0,0.3
Cc1ccc(N(C)C(=O)N2CCN(S(=O)(=O)c3c(C)cc(C)cc3C)CC2)cc1,-6,64*,75*,0.3,0.4
Cc1nnc(N2CCN(c3ccccc3)CC2)[nH]c1=O,-3,-5,34,0.7,1.1
CC(=O)OCc1cc2cccc(C)c2[nH]c1=O,4,-10,1,1,1.1
COc1cccc2cc(C(=O)N3CCN(c4ccccc4F)CC3)c(=O)oc12,-4,36,51*,0.5,0.6
CCCCOC(=O)C(C#N)c1nc2ccccc2nc1N1CCN(Cc2ccc3c(c2)OCO3)CC1 (stereo not drawn),3,65*,92*,0.1,0.3
O=C(NC1CC1)C1CCC(=O)N1C1CCCC1 (stereo not drawn),-3,-15,-13,1.1,1.2
Cc1cc(C)cc(NC(=S)NCC2CCCO2)c1 (stereo not drawn),-4,15,-115,2.1*,0.8
O=C(NCc1ccco1)C1CC(c2c(Cl)cccc2Cl)=NO1 (stereo not drawn),-1,32,-134,2.3*,0.7
COc1ccccc1C(=O)N1CCN(S(=O)(=O)c2ccccc2)CC1,-4,93*,52*,0.5,0.1
CCc1nnc(NC(=O)c2cc(S(=O)(=O)N3CCN(c4ccccc4)CC3)ccc2Cl)s1,-8,6,10,0.9,0.9
COc1ccccc1NC=C1C(=O)OC2(CCCCC2)OC1=O,0,20,-177,2.8*,0.8
COc1cc(S(=O)(=O)N(Cc2cccnc2)Cc2ccco2)ccc1-n1cnnn1,.,48,5,0.9,0.5
Cc1nc2sc(C(c3cccc(F)c3)N3CCCC(C)C3)c(O)n2n1 (stereo not drawn),6,12,-21,1.2,0.9
CCOC(=O)C1=NN(C(=O)Nc2ccc(OC)cc2)C2C(=O)N(c3cccc(C(F)(F)F)c3)C(=O)C12 (stereo not drawn),1,6,-6,1.1,0.9
O=C(CN1CCCCC1)Nc1cc(Cl)ccc1Cl,-7,63*,-118,2.2*,0.4
Cn1c(=O)c2cc(S(=O)(=O)N3CCC(c4ccccc4)CC3)ccc2n(C)c1=O,-2,20,68*,0.3,0.8
COc1cc(OC)cc(C(=O)OCC(=O)Nc2ccc(N3CCCCC3)cc2)c1,-1,10,21,0.8,0.9
CCN(CC)c1ccc(NC(=O)OC)cc1,-1,10,63*,0.4,0.9
Cc1ccccc1C(=O)N1CCC(C(=O)Nc2cccc(F)c2)CC1,-1,32,51*,0.5,0.7
c1ccc(-c2cnc(CSc3nnc4ccccn34)o2)cc1,.,70*,31,0.7,0.3
O=C(CSc1nc2cc(S(=O)(=O)N3CCOCC3)ccc2o1)NC1CCCc2ccccc21 (stereo not drawn),-5,74*,60*,0.4,0.3
CCN(CC)c1nc(SCC(=O)O)nc(N(CC)CC)n1,4,3,6,0.9,1
CCC(=O)N1c2ccc(S(=O)(=O)N(CCO)Cc3ccccc3)cc2CC1C (stereo not drawn),3,52*,56*,0.4,0.5
SMILES,EphB4 ephrin blk,CYP2C19 inhib,CYP2C9 inh,CYP2C9 act,CYP2C19 act
CC1(C)CC(=O)C(C=NCCN2CCN(C(=O)NC34CC5CC(CC(C5)C3)C4)CC2)=C(O)C1,.,22,7,0.9,0.8
CCSC1=N/C(=C\c2ccc(C(=O)O)cc2)C(=O)S1,-2,6,2,1,0.9
Cc1ccc(/C=C2/CCc3c([nH]c4ccccc34)C2=O)cc1,0,63*,24,0.8,0.4
CC1(C)Oc2ccc3ccc(=O)oc3c2-c2cnoc21,.,3,5,0.9,1
COc1cccc(NC(=O)C2CCCN2C(=O)Nc2ccccc2F)c1 (stereo not drawn),-8,28,21,0.8,0.7
CCOc1ccc2nc(NCCNC(=O)CC)c(C#N)cc2c1,-8,4,-15,1.2,1
COC(=O)C(NC(C)=O)(Nc1nc(C)cs1)C(F)(F)F (stereo not drawn),3,10,19,0.8,0.9
COc1ccccc1N1CCN(C(=O)CCn2c(=O)[nH]c3ccccc3c2=O)CC1,3,35,16,0.8,0.6
O=c1cc(CO)occ1OCc1cccc(F)c1,0,26,-20,1.2,0.7
C=CCc1c(C)nc(SCCC)[nH]c1=O,.,-2,-7,1.1,1
O=C(CCc1ccccc1)N1CCN(c2ccc(Cl)cc2)CC1,4,50*,44,0.6,0.5
Cc1ccc(NC(=O)c2ccc(OC(=O)CCN3C(=O)c4ccccc4C3=O)cc2)cc1,6,5,-16,1.2,0.9
N#Cc1ccc2ccn(CC(=O)N3CCCc4ccccc43)c2c1,-5,36,45,0.5,0.6
C=CCc1cc(OC)ccc1OCC(O)CN1CCN(c2ccc(OC)cc2)CC1 (stereo not drawn),0,15,-9,1.1,0.8
O=C(c1cccnc1)N1C2CCC1CC(O)(c1ccc(F)cc1)C2 (stereo not drawn),-8,52*,12,0.9,0.5
CN(C)/C=N/c1ncc(C(=O)c2ccc3ccccc3c2)s1,-1,53*,-128,2.3*,0.5
CC1=CC(C)(C)N(C(=O)C(C)N2C(=O)c3ccccc3C2=O)c2ccc(C)cc21 (stereo not drawn),2,83*,7,0.9,0.2
O=C(CCC(=O)NC1CCCCCCC1)Nc1nnc(C(F)(F)F)s1,1,36,83*,0.2,0.6
COC(=O)C(C#N)c1nc2ccccc2nc1N1CCN(Cc2ccc3c(c2)OCO3)CC1 (stereo not drawn),.,50*,47,0.5,0.5
O=C(NCc1cccnc1)NC1(C(F)(F)F)Oc2ccc(Cl)cc2O1 (stereo not drawn),2,91*,58*,0.4,0.1
CCOc1cc(/C=C2/NC(=O)N(CC(=O)Nc3cccc(C)c3)C2=O)ccc1OC,-6,44,37,0.6,0.6
Cc1ccc(CNC(=O)CSc2nnnn2C)cc1,0,16,24,0.8,0.8
Cc1cccc(NC(=O)C2CCCN2C(=O)OCC(C)C)c1 (stereo not drawn),4,34,15,0.9,0.7
O=c1ccc(/C=C/c2ccccc2)nn1Cc1ccccc1Cl,0,35,52*,0.5,0.6
COc1cc(-c2nn3c(-c4cccnc4)nnc3s2)cc(OC)c1OC,3,66*,40,0.6,0.3
Cc1cccc2c1NC(=O)C2(c1ccc(O)cc1)c1ccc(O)cc1,-3,60*,79*,0.2,0.4
CC(C)c1ccc(SCc2noc(C(=O)NCC3CCCO3)c2C(=O)O)cc1 (stereo not drawn),3,21,61*,0.4,0.8
